ABHD5 PLIN5 PPI: inhibitors of human ABHD5-perilipin-5 interaction; inhibition, % at 4 µM; Split G. princeps luciferase complementation, luminescence, 4 h; AID 602281; 0.78% of 360,000 active;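 active means inhibition above the mean inhibition across every tested compound plus 3 SD, cut at about 22% in these data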
ALR inh: blocks human ALR sulfhydryl oxidase activity | P55789 | purified ALR, DTT oxidation, H2O2 HRP-luminol luminescence | inhibition, % (concentration not given with the values) | 3.8% of 290,000 active | AID 485317;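 active means mean replicate inhibition above about 79%, with every replicate also reaching it, limit read from the data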
PRMT1 inh: PRMT1 (human) inhibition, primary screen; Q99873; recombinant PRMT1, activity-based probe fluorescence polarization; inhibition, % at 2.79 µM; 1.3% of 370,000 active; AID 652257;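 active means inhibition above about 21% made by adding two undisclosed values, limit read from the data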
LANA-H2B inh: blocks KSHV LANA binding to histone H2A/H2B | Q9QR71 | cell-free LANA-H2A/H2B peptide, fluorescence polarization | inhibition, % (no concentration beside the values) | 0.6% of 320,000 active | AID 2629; in the data active means inhibition mostly above about 10%, no sharp cut-off; inactive means mostly below about 6.7%
rCAG binder: binds r(CAG) RNA repeats; inhibition, % at 3 µM; AID 651821; r(CAG) RNA repeat, TO-PRO-1 dye displacement fluorescence; 1.3% of 370,000 active;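 active means inhibition above the plate cutoff, the mean of all test compounds on that plate plus 3 SD, cut at about 35% in these data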;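 further: higher means more dye released from RNA so lower well fluorescence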
Rtt109 Vps75: C. albicans Rtt109 histone acetyltransferase inhibition; Q5AAJ8; purified Rtt109/Vps75, ThioGlo CoA-SH fluorescence, 4 h; inhibition, % at 34.9 µM; 0.16% of 330,000 active;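 active means inhibition of at least 50% in every replicate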
A number is an active result; n = inactive; u = inconclusive; x = not tested or not shown. In the library only some 5.9% were active in any assay of this set; here they are far more common.

SMILES | ABHD5 PLIN5 PPI | ALR inh | PRMT1 inh | LANA-H2B inh | rCAG binder | Rtt109 Vps75
Cc1ccc(NC(=O)CSc2nc(N)cc(=O)[nH]2)cc1S(=O)(=O)N1CCCCCC1 | n | 99 | n | n | n | n
O=C(O)CCc1nc(-c2ccccc2)c(-c2ccccc2)o1 | x | n | x | n | x | x
CN(C)CCCNc1nc2cc(-c3cnn(C)c3)sc2c(=O)n1C | n | x | n | x | n | x
Cc1ccc(CNC(=O)O[C@H]2CC[C@@]34CCCN3C(=O)CCC[C@H]4C2)o1 | x | x | n | x | x | x
O=C(/C=C/c1ccccc1)Nc1ncn[nH]1 | n | n | x | 14.4 | x | n
COc1ccc2nc(N(CCN(C)C)C(=O)c3ccc4ncsc4c3)sc2c1 | n | x | n | x | n | x
CN(C)c1cccc(C(=O)NCc2ccccc2)c1 | n | 96 | n | n | n | n
COc1ccc(S(=O)(=O)N(Cc2cccs2)C2CCCC2)cc1 | n | 99 | n | n | n | n
Cc1cc(=O)[nH]c(N/N=C/C2=C(N3CCOCC3)C(=C\c3ccc(Cl)cc3)/CC2)n1 | n | 97.8 | n | n | n | n
O=C1Cn2c(nc3ccccc32)N1c1cccc(C(F)(F)F)c1 | n | n | n | 15.0 | n | n
Clc1nc(CN2CCCCC2)nc2sc3c(c12)CCCC3 | n | n | n | n | n | n
Cc1csc(N/N=C/c2ccc(O)c([N+](=O)[O-])c2)n1 | n | n | 47.8 | n | n | n
CCOC(=O)CNC(=O)N(C)[C@H]1C[C@H]2c3[nH]c4c(-c5ccccc5)cccc4c3CCN2C(=O)[C@H]1[C@H](C)O | x | x | n | x | n | x
Cc1cc(=O)c2c(O)c(O)ccc2o1 | n | x | 23 | n | n | n
Cc1ccc(S(=O)(=O)NNc2ccccc2)cc1 | n | 100 | x | n | x | n
CC1(C(=O)Nc2ccc3c(c2)OCCO3)CSCC(=O)N1C1CC1 (stereo not given) | n | x | n | x | n | x
CSCc1ccc(C(=O)N2CCCC(Nc3ccc(F)cc3)C2)o1 (stereo not given) | n | 98.2 | n | n | n | n
N#CC1=C(S)N(c2ccc(F)cc2)C(c2cccs2)NC1=O (stereo not given) | n | x | n | x | n | n
S=c1nc(-c2ccccc2Cl)[nH][nH]1 | n | 99 | n | n | n | n
COc1cc(C(=S)N2CCN(c3cccc(Cl)c3)CC2)ccc1O | n | n | n | n | n | n
CN(C)c1ccc(/C=N/OC(=O)Nc2ccccc2)cc1 | n | 84 | n | n | n | n
NC(=O)c1sc2nc(-c3cccs3)ccc2c1N | n | n | n | n | n | n
Cc1ccc(NC(=O)CSc2ncnc3ccccc23)cc1S(=O)(=O)N1CCOCC1 | n | 99 | n | n | n | n
Cc1cc(=O)[nH]c(SCC(=O)N2CCCc3ccccc32)n1 | n | n | n | n | n | n
NC(=O)c1c(NC(=S)Nc2ccc(F)cc2)sc2c1CCCC2 | n | 90 | n | n | n | n
SMILES | ABHD5 PLIN5 PPI | ALR inh | PRMT1 inh | LANA-H2B inh | rCAG binder | Rtt109 Vps75
C(=N\Nc1nc(-c2ccccn2)nc2ccccc12)/c1ccccc1 | x | n | x | n | x | x
Cc1cc(NC(=O)CSc2[nH]c(=O)cc(C(F)(F)F)c2C#N)no1 | n | n | n | n | n | n
O=C(Nc1ccc2[nH]c(=S)sc2c1)c1ccccc1 | n | 99.2 | n | n | n | n
O=C(Nc1cccnc1)c1ccc(CSc2ccc(Cl)cc2)o1 | x | x | n | x | n | x
COc1cc(/C=N/N2C(=O)C3C4C=CC(CC4)C3C2=O)ccc1O (stereo not given) | n | 90 | n | n | n | n
O=C(CN1CCOc2ccccc21)NCc1ccccc1 | n | 98.4 | n | n | n | n
CCCS(=O)(=O)NC(=O)C1(C)CCCN(C(=O)CCc2cccs2)C1 (stereo not given) | n | x | n | x | n | x
COc1ccc2oc(=O)c(C(=O)NCCc3ccc(OC)c(OC)c3)cc2c1 | n | n | n | 12 | n | n
O=C(CSc1nc2ccccc2s1)NC1CCCC1 | n | 99.3 | n | n | n | n
N#Cc1ccccc1S(=O)(=O)N1CCN(C(=O)Cc2coc3cc(O)ccc23)CC1 | n | 99 | n | n | n | n
CN(C)c1ccc(/C=N/NC(=O)c2ccccc2Cl)cc1 | n | 98 | n | n | n | x
Cc1cc(C)n2nc(C(=O)N/N=C/c3ccc(O)cc3)nc2n1 | n | 99 | n | n | n | n
O=C(CSc1nnc(-c2ccccn2)n1-c1ccccc1)c1ccc(Cl)c(Cl)c1 | x | x | n | x | n | x
Nc1nc(-c2cccc(NS(=O)(=O)c3ccccc3)c2)cs1 | n | u | n | n | n | n
COc1ccc(-c2nc(SC(CC(=O)NCc3ccccc3)c3ccc(OC)c(OC)c3)n[nH]2)cc1 (stereo not given) | n | 95 | n | n | n | n
O=C(CSc1nc(O)c(C2CCCCC2)c(=O)[nH]1)N1CCOCC1 | n | n | n | n | n | n
COc1cc(/C=C2\CCCc3c2nc2ccccc2c3C(=O)O)cc([N+](=O)[O-])c1O | n | n | n | n | n | n
CCN1CCN(c2cc(C)c3cc(NC(=O)c4ccc5c(c4)OCO5)ccc3n2)CC1 | n | 84 | n | n | n | n
COc1ccc(/C=C/C(=O)Nc2cc(C)on2)cc1 | n | n | n | n | n | n
Cc1cc2cc3c(cc2nc1SCC(=O)Nc1nc(C)c(C)s1)OCO3 | n | 97 | n | n | n | n
COc1cccc(C(CC2=CCCCC2)NC(=O)C(F)(F)F)c1 (stereo not given) | x | x | n | x | n | x
O=C(CSc1nnc(COc2ccc(Cl)cc2)n1Cc1ccco1)Nc1cccc2ccccc12 | x | x | n | x | n | x
O=C(Cc1c[nH]c2ccccc12)Nc1ccc(Nc2cccnc2)c(-c2ccc(F)c(F)c2)c1 | x | x | n | x | n | x
Nc1cc(=O)[nH]c(SCc2ccc(Cl)cc2)n1 | n | n | n | n | n | n
Cc1ccc(S(=O)(=O)Nc2ccc3oc(=O)sc3c2)c(C)c1 | n | n | 59 | n | n | u
O=C(CCl)c1cc2c3c(c1)CC(=O)N3CCC2 | n | 98.1 | n | n | n | n
